Hits are enriched below; roughly 7.2% of the tested compounds scored in any of these assays.
AHR activator – activates the human aryl hydrocarbon receptor. activation, % at 5 µM. P35869. AHR-responsive luciferase reporter cells, luminescence. actives 2.5% (n = 320,000); in the data active = activation above about 47%;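 also: 0% = vehicle wells and 100% = reference agonist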
Mot1-301 SUMO – blocks SUMOylation pathway, rescuing yeast Mot1-301 growth | S. cerevisiae Mot1-301 growth rescue, ATP luminescence, 38.5C; percent above DMSO median, 100 means doubled | growth rescue, % at 18.8 µM | actives 1% (n = 320,000);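 active = every valid replicate shows activation above 250% relative to neutral control wells; inactive = the rest, any valid replicate at or below 250%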;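 also: OY570 slx delta 5 strain wells were the positive control but not used for scaling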
Efflux pump mplx – antifungal efflux pump inhibition, Nile Red retention; S. cerevisiae Candida pump triplex; inhibition, % at 10 µM; actives 0.44% (n = 330,000); AID 485275;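 active = plate passing quality check with inhibition over a set limit, or well fluorescence over plate mean plus 4 SD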;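 also: Nile Red retained in pooled yeast measured as flow cytometry median fluorescence; 0% = buffer negative control and 100% = Enniatin B positive control; higher means more Nile Red kept so more efflux inhibition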
VLA-4 inh – inhibition in a human VLA-4 binding assay. VLA-4 expressing cells, ligand binding flow cytometry. inhibition, % (about 7 µM as worked out from the volumes in the protocol). actives 0.2% (n = 330,000); in the data active = inhibition above about 50%
ALR H2O2 inh – inhibitors of human sulfhydryl oxidase ALR | AID 485317 | purified ALR, DTT oxidation, H2O2 HRP-luminol luminescence | inhibition, % (concentration not given with the values) | P55789 | actives 3.8% (n = 290,000);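 active = mean replicate inhibition above about 79%, with every replicate also reaching it, limit read from the data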
A1 inh – inhibitors of the anti-apoptotic protein A1, read as caspase activation; caspase activation, % (test concentration not listed); MEF A1-2A-BIM cells, Caspase-Glo 3/7 luminescence, 3 h; percent of clofoctol response, vehicle zero; AID 2462; actives 0.066% (n = 330,000);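 active = over half of replicate activation scores above 10%, or exactly half above 10 with the replicate mean above 10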
Active calls of the source: *; · = no result shown.

SMILES | AHR activator | Mot1-301 SUMO | Efflux pump mplx | VLA-4 inh | ALR H2O2 inh | A1 inh
CCc1nnc(NS(=O)(=O)c2ccc(NC(=O)OC)cc2)s1 | 2.6 | -3.3 | 0.0 | 3.6 | 98.5* | -0.4
Cc1ccsc1C(=O)OCc1nc2ccccc2c(=O)[nH]1 | 56.3* | 6.5 | 0.0 | -1.5 | 18.9 | 1.1
CC(=O)N(CCc1ccccc1C)Cc1cc2cc3c(cc2[nH]c1=O)OCO3 | 60.5* | 6.3 | 0.3 | 7.6 | -7.3 | -3.6
C=CCNC(=O)c1cnc(-c2ccccc2)nc1-c1ccccc1 | 3.9 | 3.4 | 0.0 | 0.9 | -3.6 | 0.2
C=CCSC1=N/C(=C\C=C\c2ccco2)C(=O)S1 | 0.3 | 27.3 | 0.1 | 9.1 | 98.7* | 1.2
CC(=C\C(=O)O)/C(=C\c1cccc2ccccc12)C(=O)O | 0.4 | 5.1 | 0.1 | 0.0 | · | 0.8
COC(=O)c1c(C)[nH]c(C(=O)CSc2ccc(Cl)cc2)c1C | 30.4 | -9.4 | -0.1 | 18.3 | -10.1 | -0.7
CCn1c(Cc2ccccc2)nnc1SCC(=O)Nc1ccc(N)cc1 | 2.0 | 93.1 | -0.2 | 24.8 | 86.6* | -0.5
CC(C)(C)OC(=O)NN=C(c1ccc(O)cc1)c1ccc(O)cc1 | 31.8 | -5.2 | 0.0 | 2.8 | 82.2* | -1.4
COCc1cccc(C(=O)NC(c2ccccc2)c2ccccc2)c1 | 3.4 | -14.0 | 0.0 | -1.2 | -5.6 | 0.2
Nc1ccc(Nc2ccc([N+](=O)[O-])cc2[N+](=O)[O-])cc1 | 4.0 | 11.0 | 0.0 | -9.3 | 98.4* | -0.3
Cc1ccc(-n2nc(-c3ccc(N)cc3)cc2N)cc1 | 7.7 | -5.6 | 0.1 | -5.4 | 98.4* | -0.1
O=C(Cc1ccccc1)Oc1coc(CSc2ncccn2)cc1=O | -3.0 | 1.1 | -0.1 | 0.6 | 6.3 | 0.4
CCOC(=O)C1(CCCc2ccccc2)CCN(C(=O)CCc2cnn(C)c2)CC1 | 0.7 | 299.9 | 0.1 | 9.7 | · | 0.3
Cc1ccc(Cl)cc1NC(=O)CSC(N)=O | 24.8 | 37.7 | 0.0 | 10.4 | 98.2* | -0.9
CCCC(C)NC(=O)COc1ccc(S(=O)(=O)c2ccc(OCC(=O)NC(C)CCC)cc2)cc1 (stereo not given) | 9.7 | -15.8 | 2.7 | 8.0 | -6.5 | 0.1
CCOC(=O)COc1ccc(C(=O)Nc2cccc(Cl)c2C)cc1 | 3.6 | 6.2 | 0.3 | -7.2 | 24.8 | -0.3
O=C(NNc1nc2cc3c(cc2s1)OCCO3)c1ccccc1 | 73.9* | 6.4 | -0.1 | 16.4 | 43.4 | 0.8
CCOC(=O)N1CCN(C(=O)c2cccn3c(=O)c4cc(Br)ccc4nc23)CC1 | 58.2* | -10.7 | -0.2 | 4.3 | 6.7 | 0.3
Cc1cc(C(=O)NN=C2CCCC2)c2ccccc2n1 | 3.1 | -5.0 | 0.1 | -2.0 | · | 0.1
C=CCN1C(=O)/C(=C2/Sc3ccc(OC)cc3N2C)SC1=NCc1ccccc1 | 3.5 | 13.7 | 0.2 | 10.3 | 12.5 | -0.6
O=c1[nH][nH]c(C(F)(F)F)c1/C=N/N1CCOCC1 | -0.5 | 0.3 | -0.1 | 5.6 | 0.1 | 0.5
COc1ccc(C(=O)N2CCCC(CCC(=O)N3CCN(c4ccccn4)CC3)C2)cc1 (stereo not given) | -2.1 | -2.5 | 0.0 | 18.3 | -3.4 | 1.6
Cc1ccc(S(=O)(=O)N2[C@@H](c3ccc(Cl)cc3)C(C(=O)O)=CC[C@H]2c2ccc(Cl)c(Cl)c2)cc1 | 4.8 | -19.9 | 0.1 | -4.6 | 88.5* | 1.3
Cc1ccc(C(=O)Nc2nc(-c3cccnc3)cs2)o1 | 69.9* | 211.2 | -0.1 | 12.9 | -9.6 | -2.5
SMILES | AHR activator | Mot1-301 SUMO | Efflux pump mplx | VLA-4 inh | ALR H2O2 inh | A1 inh
Cc1cc(C)nc(SCc2csc(-c3ccccc3)n2)n1 | -1.5 | -13.3 | 0.0 | 4.2 | 98.8* | -5.6
CC1CCCN(c2ccc(C(=O)Nc3cccnc3)cc2[N+](=O)[O-])C1 (stereo not given) | 23.1 | 36.3 | -0.2 | -2.9 | 11.1 | -0.7
CCn1c(=O)cc(OCC(=O)NCc2ccco2)c2ccccc21 | 24.4 | 10.5 | -0.1 | 6.1 | -0.9 | 0.7
CSc1ncccc1C(=O)OCC(=O)C(C)(C)C | 1.7 | -2.9 | 0.1 | 2.4 | 2.3 | -0.3
CCOC(=O)C(CSCC(=O)c1ccc(Cl)cc1)NC(=O)OC(C)(C)C (stereo not given) | 2.9 | 4.7 | 0.1 | 16.4 | · | -0.6
O=C(NNC(=S)NC(=O)c1ccc(Br)cc1)c1ccc([N+](=O)[O-])cc1 | 2.0 | 1.0 | 0.0 | -3.9 | 99.6* | 1.1
CCCn1c(O)c(N=N)c2ccccc21 | 4.0 | 6.4 | -0.1 | 1.3 | 0.0 | -0.1
O=C(COc1ccc(Br)cc1)N/N=C1/SCC(=O)N1Cc1ccccc1 | 9.3 | -13.0 | -0.2 | · | · | -1.7
CN(C)CCCn1c(=O)n(Cc2ccco2)c(=O)c2c3c(sc21)CCCCC3 | 1.0 | -3.6 | 0.1 | -4.8 | 6.0 | 0.5
CCN(C[C@H]1N[C@@](C)(C(=O)OC)[C@H]2C(=O)N(C)C(=O)[C@@H]12)S(=O)(=O)c1ccc(-c2ccccc2)cc1 | -1.0 | -15.1 | -0.2 | 26.8 | · | 1.2
CC1(C)Cc2c(sc3[nH]c(=S)n(Cc4ccco4)c(=O)c23)CO1 | 0.5 | 77.3 | -0.1 | 3.6 | 98.3* | 1.5
Cn1c(=O)c2ncn(CC(=O)NCCOCc3ccccc3Cl)c2n(C)c1=O | 14.1 | 456.3 | 0.0 | -18.4 | -12.7 | 0.5
CCCCN(C)CCC(=O)Nc1ccc(F)c(F)c1 | 1.4 | -11.8 | -0.3 | 7.0 | -33.9 | -0.3
O=S(=O)(Nc1ccc(N2CCCCC2)cc1)c1cccc2cccnc12 | -3.9 | 4.5 | -0.1 | -3.1 | 98.0* | -0.7
O=C(NNC(=O)C1CC(=O)N(Cc2ccccc2)C1)c1ccc(Br)cc1 (stereo not given) | -4.0 | 3.3 | -0.1 | 7.9 | 2.9 | -0.9
CCOc1ccc2nc(NCCNC(=O)Nc3cccc(C)c3)c(C#N)cc2c1 | 10.1 | 13.2 | 0.1 | -19.6 | · | 7.5*
CC(OC(=O)CNC(=O)c1cccs1)C(=O)Nc1ccc(S(N)(=O)=O)cc1 (stereo not given) | 4.1 | -5.5 | 0.2 | 5.6 | -7.8 | 0.6
CNc1nnc(CSc2nc3ccccc3s2)s1 | 2.4 | · | -0.1 | 8.0 | 98.8* | 0.1
CCc1ccccc1N/N=C(/C)c1c(O)cc(C)oc1=O | 3.7 | 14.0 | -0.1 | 4.6 | 98.1* | 0.0
